From the supplement of paper PMC12636033
± gives the standard deviation of the averaged measurements. The full ranking holds about 33,000 sequences; the median of “E-score (rank enrichment, -0.5 to 0.5)” is about -0.0028, and the highest 2% start at about 0.23. The sample holds the highest values, similar sequences and a random draw of the others, so the mix is not that of the screen.

System: 2Sb-muMax20 (muMax20 with two 1,3-bis(methyl)benzene Cys staples, A13C/A17C and Q88C/A92C, C-terminal Lys)
Experiment: PBM 8-mer E-score (E-score (rank enrichment, -0.5 to 0.5)); higher = stronger preferential binding
Experimental: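 Protein binding microarray (universal PBM chip covering all 10-mers in fixed probe flanks) with chemically synthesized human Max(13-93) bHLH-LZ analogs (not full-length Max) bearing noncanonical residues (hArg, Tha, Aib, Nle at 65) and aromatic Cys staples. Read-out per 8-mer (and its reverse complement): E-score (rank-based enrichment, -0.5 to 0.5) and Z-score of median probe intensity.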

Sequence | PBM 8-mer E-score
AAATAACA | 0.0873 ± 0.044
AATCCTGT | 0.0436 ± 0.00074
AAGTGCCC | 0.0017 ± 0.086
ACAGCAAC | -0.0541 ± 0.075
GGGATCCA | -0.0748 ± 0.046
AAGCAATT | 0.187 ± 0.017
ATGCCGCA | 0.0568 ± 0.0082
AACCCCAC | 0.177 ± 0.082
TACCCCTA | 0.316 ± 0.0051
CAAACTAA | 0.0893 ± 0.026
TACATCGA | 0.106 ± 0.022
TCCCCGAA | 0.0276 ± 0.02
GTTAAATA | 0.23 ± 0.023
GCCAGTGA | 0.0103 ± 0.058
CGAATGCA | 0.248 ± 0.035
GATTGCCC | -0.0998 ± 0.019
AGTCGAAG | 0.0391 ± 0.095
AATAAAAT | 0.0858 ± 0.023
AATATATC | 0.19 ± 0.013
AGATCCAG | -0.0734 ± 0.013
ATAAGGTC | 0.231 ± 0.014
ATCACGCG | 0.239 ± 0.026

Sequence | PBM 8-mer E-score
ACGTGAAA | 0.238 ± 0.035
AATACGTG | 0.0524 ± 0.012
AGGAGGGC | -0.0974 ± 0.038
ATGCCATG | 0.026 ± 0.072
AAGCGCTC | -0.108 ± 0.037
GAAGTGCA | 0.122 ± 0.077
ACACATAT | 0.124 ± 0.021
CGACGCCC | 9e-05 ± 0.053
CGGCCCCG | -0.0779 ± 0.064
CAACGTGG | 0.11 ± 0.044
AGTTAATG | 0.232 ± 0.025
CCTAATTA | 0.0703 ± 0.012
AATTAATT | 0.167 ± 0.077
ACCCCAAC | 0.217 ± 0.019
TCCCTGCA | 0.0481 ± 0.0088
TCCCCAAA | 0.372 ± 0.029
GCATACAA | 0.119 ± 0.0048
ATCTTACA | 0.075 ± 0.012
CAATACAG | 0.00554 ± 0.011
CATTCGAG | 0.0428 ± 0.017
AGAGTACT | 0.0199 ± 0.063
ATTAATGG | 0.0434 ± 0.0092

Sequence | PBM 8-mer E-score
CACGTGAC | 0.386 ± 0.011
GATCATAA | 0.278 ± 0.0031
AGACACAA | 0.00927 ± 0.0092
GACCGACC | -0.162 ± 0.012
AGCGTGGC | -0.119 ± 0.04
CATGATAA | 0.262 ± 0.004
ATACGTGA | 0.0108 ± 0.014
CATAAGTA | 0.163 ± 0.049
GCTCTGGA | -0.0441 ± 0.02
TATGCAAA | 0.0419 ± 0.0014
AGACGTAA | 0.0336 ± 0.059
ATAAACAA | 0.157 ± 0.019
AATAATGG | 0.138 ± 0.0076
GGGTTGTA | 0.0272 ± 0.0033
CAGATGGG | -0.06 ± 0.043
CGCCACAC | -0.107 ± 0.0099
AGATGATC | -0.147 ± 0.013
ACCTTAAG | -0.0585 ± 0.037
ACGCATAT | 0.246 ± 0.0099
TGCTAGCA | 0.245 ± 0.069
ATCATTAA | 0.0944 ± 0.13
AATGAGGC | 0.0433 ± 0.059

Sequence | PBM 8-mer E-score
AGTGCATC | -0.00688 ± 0.015
AGGATAAT | 0.148 ± 0.024
AATCACAT | 0.245 ± 0.025
ACCCCAAA | 0.2008 ± 0.0017
GCTGCGCA | -0.147 ± 0.022
ACCTGCCC | -0.236 ± 0.049
CCTTCACA | 0.298 ± 0.014
ACAACCCC | 0.237 ± 0.088
ATGCACTG | 0.062 ± 9.2e-05
AAAGCATG | 0.181 ± 0.039
CTACAACA | 0.0685 ± 0.041
CCTAAAGC | 0.0284 ± 0.038
GCCCCGCA | 0.0269 ± 0.056
ATTGCTAG | 0.141 ± 0.019
GCAGAAAA | 0.0213 ± 0.046
ACACATGA | -0.0128 ± 0.068
AGATGAAT | 0.17 ± 0.0036
CCGCGTAC | -0.0836 ± 0.06
TAACGTGA | -0.0146 ± 0.035
ATATGAAA | 0.268 ± 0.017
AAACACGC | 0.0985 ± 0.012
ACTCACTC | 0.00443 ± 0.03

Sequence | PBM 8-mer E-score
AGCTGCCT | -0.1104 ± 0.00073
ATCTGTCA | 0.236 ± 0.0051
CACAAGTC | -0.0773 ± 0.025
AGAAATAT | 0.0844 ± 0.12
GAGATACA | 0.0204 ± 0.028
CGTATAAG | 0.0878 ± 0.037
ATAAGCTG | 0.0487 ± 0.092
CTGTAATA | 0.0526 ± 0.019
ATTACGAA | -0.000195 ± 0.03
GTTGATTA | 0.259 ± 0.0094
ATATATGA | 0.203 ± 0.014
ACGTGTTC | 0.103 ± 0.017
CCCACTTA | 0.2675 ± 0.00044
ACTTATGC | -0.0277 ± 0.024
ATTCGTCC | 0.232 ± 0.032
GTGCATCA | 0.0577 ± 0.073
CTGGGGCA | -0.128 ± 0.0081
CACCGAGG | -0.221 ± 0.014
GTGCATTA | 0.0825 ± 0.077
AACCCCTA | 0.176 ± 0.0048
AGGCGCTA | -0.116 ± 0.03
ATTGGGCC | -0.04 ± 0.093
